Measured values: the supplement of paper PMC11732987, “Enantioselective OTUD7B fragment discovery through chemoproteomics screening and high-throughput optimisation” (Communications Chemistry, 2025)

Tests used:
Assay in all cases: log2 ratio of Biotin-Ahx-Ub-VS probe labelling (fragment/DMSO); higher = less target engagement (more negative = stronger competition), active = hit call of the paper (q ≤ 0.05, log2 ratio ≤ -1)
Conditions in all cases: compound concentration: 200 uM; treatment time: 3 h
USP16 = USP16 (UniProt Q9Y5T5)
Sequence of USP16 (Q9Y5T5 whole entry, looked up, the tested form may be a part): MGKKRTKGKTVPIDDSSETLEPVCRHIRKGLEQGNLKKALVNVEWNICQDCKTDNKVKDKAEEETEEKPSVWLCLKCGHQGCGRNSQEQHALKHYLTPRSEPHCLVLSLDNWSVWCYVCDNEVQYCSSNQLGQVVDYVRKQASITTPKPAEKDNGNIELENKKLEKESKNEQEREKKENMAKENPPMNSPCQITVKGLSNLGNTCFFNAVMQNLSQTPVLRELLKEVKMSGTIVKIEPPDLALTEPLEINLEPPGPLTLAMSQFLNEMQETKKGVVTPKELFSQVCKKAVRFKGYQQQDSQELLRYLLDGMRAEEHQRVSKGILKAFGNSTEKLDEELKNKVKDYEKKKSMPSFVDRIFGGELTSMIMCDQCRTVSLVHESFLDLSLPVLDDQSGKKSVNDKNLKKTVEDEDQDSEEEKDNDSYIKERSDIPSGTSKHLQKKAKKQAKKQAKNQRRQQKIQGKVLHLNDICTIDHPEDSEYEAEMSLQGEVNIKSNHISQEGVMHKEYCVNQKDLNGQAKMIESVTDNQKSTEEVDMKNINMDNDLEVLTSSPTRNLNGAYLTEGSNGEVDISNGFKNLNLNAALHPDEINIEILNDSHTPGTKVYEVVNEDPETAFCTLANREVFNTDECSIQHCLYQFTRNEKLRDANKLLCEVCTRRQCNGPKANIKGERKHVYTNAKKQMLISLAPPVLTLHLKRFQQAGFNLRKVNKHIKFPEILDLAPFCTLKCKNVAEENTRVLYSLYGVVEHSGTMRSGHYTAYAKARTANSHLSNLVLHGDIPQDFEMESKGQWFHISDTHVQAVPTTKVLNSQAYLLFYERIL
Outline: (§1)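 Global-median-normalised Spectronaut label-free quantities were compared by unpaired t-test, and values are average log2 ratios of fragment over vehicle. Only proteins with ≥2 unique peptides were used. HEK293T lysate (495 µg per sample) was treated in triplicate with fragment at 200 µM or vehicle for 3 h and then with Biotin-Ahx-Ub-VS at 0.5 µM final for 1 h. Labelled DUBs were then NeutrAvidin-enriched, digested with LysC and trypsin, and run by diaPASEF LC-MS/MS.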

USP19 = biological target: T1, USP19 (UniProt O94966)
T1 sequence (whole entry): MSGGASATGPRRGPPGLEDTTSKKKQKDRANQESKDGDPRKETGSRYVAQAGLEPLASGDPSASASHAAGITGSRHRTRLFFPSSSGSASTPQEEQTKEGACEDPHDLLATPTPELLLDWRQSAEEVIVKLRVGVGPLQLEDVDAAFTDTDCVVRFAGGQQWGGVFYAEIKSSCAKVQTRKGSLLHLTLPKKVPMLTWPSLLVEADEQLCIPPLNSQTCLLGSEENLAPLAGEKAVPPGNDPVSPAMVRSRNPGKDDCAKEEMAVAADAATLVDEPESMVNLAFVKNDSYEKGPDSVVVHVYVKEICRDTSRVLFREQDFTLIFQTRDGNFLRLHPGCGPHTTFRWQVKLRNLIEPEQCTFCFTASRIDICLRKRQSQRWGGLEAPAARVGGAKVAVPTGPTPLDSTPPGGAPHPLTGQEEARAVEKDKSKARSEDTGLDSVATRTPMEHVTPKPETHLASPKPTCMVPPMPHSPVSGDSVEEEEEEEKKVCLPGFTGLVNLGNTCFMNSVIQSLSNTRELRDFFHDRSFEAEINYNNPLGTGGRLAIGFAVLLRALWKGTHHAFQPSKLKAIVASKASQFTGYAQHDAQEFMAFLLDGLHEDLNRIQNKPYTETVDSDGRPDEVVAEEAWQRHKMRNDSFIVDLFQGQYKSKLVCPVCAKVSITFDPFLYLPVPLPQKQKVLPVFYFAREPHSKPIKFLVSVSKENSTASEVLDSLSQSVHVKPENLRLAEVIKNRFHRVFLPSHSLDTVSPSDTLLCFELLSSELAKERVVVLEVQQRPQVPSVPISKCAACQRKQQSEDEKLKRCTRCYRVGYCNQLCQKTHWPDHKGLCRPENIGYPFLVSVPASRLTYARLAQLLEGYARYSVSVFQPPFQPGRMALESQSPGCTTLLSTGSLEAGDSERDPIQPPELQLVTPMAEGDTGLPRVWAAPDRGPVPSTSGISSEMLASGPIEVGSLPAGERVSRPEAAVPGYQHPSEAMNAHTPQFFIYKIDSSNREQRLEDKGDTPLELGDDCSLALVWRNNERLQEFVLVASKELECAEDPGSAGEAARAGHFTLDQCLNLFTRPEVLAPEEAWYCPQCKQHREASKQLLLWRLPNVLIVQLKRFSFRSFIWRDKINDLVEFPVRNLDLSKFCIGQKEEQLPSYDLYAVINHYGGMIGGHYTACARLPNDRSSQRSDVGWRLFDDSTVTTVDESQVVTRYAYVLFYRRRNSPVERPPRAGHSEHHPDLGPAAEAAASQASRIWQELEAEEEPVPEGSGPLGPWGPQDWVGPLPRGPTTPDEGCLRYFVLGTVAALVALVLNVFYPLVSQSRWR
Outline: as §1

USP24 = USP24 (UniProt Q9UPU5)
Sequence of USP24 (Q9UPU5 whole entry): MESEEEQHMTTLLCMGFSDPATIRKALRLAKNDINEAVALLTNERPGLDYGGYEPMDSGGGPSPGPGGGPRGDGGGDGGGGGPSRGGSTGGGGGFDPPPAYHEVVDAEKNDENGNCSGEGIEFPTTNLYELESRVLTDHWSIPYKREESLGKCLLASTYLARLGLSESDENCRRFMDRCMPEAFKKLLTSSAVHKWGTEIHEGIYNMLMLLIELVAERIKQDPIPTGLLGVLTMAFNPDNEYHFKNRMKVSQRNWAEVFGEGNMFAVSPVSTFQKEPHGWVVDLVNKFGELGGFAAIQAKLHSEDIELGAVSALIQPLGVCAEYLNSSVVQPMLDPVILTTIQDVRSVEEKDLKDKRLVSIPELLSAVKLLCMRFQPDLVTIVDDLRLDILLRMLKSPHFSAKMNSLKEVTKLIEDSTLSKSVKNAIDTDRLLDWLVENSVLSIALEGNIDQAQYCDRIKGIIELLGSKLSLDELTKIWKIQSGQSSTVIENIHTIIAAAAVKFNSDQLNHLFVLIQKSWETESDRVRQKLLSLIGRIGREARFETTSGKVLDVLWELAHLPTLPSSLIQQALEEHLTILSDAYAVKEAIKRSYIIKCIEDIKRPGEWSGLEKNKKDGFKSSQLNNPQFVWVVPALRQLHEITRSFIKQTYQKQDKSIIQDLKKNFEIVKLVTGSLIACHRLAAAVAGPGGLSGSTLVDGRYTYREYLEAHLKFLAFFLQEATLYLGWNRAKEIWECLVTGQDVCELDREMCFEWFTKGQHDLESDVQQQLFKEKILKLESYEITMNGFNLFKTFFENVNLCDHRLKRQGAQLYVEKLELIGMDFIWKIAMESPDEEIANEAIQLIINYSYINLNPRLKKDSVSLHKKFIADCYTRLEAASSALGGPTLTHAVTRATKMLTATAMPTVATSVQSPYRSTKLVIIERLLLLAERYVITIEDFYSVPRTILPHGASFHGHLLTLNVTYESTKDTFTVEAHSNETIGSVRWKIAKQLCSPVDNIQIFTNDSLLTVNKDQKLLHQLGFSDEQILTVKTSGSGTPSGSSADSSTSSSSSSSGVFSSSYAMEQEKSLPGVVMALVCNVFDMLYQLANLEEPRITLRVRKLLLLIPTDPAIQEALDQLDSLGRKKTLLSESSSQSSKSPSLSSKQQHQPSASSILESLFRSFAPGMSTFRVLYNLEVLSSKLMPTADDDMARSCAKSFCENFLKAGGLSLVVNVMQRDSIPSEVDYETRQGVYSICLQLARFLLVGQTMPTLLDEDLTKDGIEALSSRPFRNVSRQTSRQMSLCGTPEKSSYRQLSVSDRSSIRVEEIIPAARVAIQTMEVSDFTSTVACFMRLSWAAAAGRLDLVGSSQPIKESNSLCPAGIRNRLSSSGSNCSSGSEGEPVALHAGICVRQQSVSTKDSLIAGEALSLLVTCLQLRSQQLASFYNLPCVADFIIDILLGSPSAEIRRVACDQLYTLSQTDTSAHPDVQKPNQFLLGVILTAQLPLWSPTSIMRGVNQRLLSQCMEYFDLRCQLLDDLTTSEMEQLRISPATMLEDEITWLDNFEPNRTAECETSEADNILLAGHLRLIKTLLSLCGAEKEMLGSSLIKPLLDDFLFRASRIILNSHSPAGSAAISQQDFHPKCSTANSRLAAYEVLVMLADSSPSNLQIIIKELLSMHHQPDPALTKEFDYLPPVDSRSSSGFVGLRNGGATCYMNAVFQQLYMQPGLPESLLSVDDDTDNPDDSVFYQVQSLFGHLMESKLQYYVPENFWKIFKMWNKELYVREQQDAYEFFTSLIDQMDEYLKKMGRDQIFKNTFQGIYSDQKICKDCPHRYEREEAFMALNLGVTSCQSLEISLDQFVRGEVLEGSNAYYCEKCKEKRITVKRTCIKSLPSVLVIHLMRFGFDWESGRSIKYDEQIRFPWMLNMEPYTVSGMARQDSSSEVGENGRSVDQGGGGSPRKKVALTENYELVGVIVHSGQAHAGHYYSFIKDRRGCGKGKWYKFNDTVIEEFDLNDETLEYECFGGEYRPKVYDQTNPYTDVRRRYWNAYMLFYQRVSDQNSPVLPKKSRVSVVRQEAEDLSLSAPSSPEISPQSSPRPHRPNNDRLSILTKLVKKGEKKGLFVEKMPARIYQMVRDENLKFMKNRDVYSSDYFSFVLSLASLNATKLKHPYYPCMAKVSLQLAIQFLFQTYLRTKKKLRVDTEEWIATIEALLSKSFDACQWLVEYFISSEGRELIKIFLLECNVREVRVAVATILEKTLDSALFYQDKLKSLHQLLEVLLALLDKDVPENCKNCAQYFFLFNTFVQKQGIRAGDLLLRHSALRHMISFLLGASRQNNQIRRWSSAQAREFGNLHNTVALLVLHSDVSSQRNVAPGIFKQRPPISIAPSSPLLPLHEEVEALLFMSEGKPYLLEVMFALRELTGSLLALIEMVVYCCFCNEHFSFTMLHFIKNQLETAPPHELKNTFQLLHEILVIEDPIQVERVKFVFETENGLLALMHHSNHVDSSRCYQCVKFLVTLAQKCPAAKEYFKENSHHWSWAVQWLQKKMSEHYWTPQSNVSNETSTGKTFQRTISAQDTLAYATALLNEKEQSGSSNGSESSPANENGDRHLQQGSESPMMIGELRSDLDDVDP
Outline: as §1

USP25 = biological target: T2, USP25 (UniProt Q9UHP3)
T2 sequence (whole entry): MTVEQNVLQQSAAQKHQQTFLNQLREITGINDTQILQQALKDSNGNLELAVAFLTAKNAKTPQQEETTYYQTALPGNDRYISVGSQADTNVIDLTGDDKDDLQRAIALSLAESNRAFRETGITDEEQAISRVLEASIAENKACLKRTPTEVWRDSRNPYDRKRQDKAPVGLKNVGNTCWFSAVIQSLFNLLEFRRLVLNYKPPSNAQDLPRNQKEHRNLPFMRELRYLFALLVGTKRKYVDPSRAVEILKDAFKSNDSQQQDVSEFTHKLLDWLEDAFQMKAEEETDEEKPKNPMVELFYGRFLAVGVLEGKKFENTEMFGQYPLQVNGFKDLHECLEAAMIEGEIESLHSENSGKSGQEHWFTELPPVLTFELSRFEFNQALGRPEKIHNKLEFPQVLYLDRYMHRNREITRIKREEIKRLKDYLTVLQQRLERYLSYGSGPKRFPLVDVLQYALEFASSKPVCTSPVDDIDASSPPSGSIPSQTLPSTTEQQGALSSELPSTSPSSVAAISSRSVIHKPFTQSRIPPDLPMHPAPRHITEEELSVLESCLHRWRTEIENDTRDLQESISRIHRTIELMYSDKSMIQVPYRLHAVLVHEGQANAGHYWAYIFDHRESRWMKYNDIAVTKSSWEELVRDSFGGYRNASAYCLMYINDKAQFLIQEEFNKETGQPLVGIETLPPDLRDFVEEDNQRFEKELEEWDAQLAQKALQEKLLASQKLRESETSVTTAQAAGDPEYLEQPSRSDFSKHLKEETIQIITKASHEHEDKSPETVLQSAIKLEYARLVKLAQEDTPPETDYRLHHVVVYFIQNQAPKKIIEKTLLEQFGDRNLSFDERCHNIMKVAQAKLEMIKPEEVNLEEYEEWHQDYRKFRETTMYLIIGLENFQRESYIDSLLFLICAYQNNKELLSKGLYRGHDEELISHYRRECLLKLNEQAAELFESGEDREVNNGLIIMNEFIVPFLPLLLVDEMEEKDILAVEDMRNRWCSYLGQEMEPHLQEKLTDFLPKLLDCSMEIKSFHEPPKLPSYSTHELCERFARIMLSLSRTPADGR
Outline: as §1

USP28 = biological target: T3, USP28 (UniProt Q96RU2)
T3 sequence (whole entry): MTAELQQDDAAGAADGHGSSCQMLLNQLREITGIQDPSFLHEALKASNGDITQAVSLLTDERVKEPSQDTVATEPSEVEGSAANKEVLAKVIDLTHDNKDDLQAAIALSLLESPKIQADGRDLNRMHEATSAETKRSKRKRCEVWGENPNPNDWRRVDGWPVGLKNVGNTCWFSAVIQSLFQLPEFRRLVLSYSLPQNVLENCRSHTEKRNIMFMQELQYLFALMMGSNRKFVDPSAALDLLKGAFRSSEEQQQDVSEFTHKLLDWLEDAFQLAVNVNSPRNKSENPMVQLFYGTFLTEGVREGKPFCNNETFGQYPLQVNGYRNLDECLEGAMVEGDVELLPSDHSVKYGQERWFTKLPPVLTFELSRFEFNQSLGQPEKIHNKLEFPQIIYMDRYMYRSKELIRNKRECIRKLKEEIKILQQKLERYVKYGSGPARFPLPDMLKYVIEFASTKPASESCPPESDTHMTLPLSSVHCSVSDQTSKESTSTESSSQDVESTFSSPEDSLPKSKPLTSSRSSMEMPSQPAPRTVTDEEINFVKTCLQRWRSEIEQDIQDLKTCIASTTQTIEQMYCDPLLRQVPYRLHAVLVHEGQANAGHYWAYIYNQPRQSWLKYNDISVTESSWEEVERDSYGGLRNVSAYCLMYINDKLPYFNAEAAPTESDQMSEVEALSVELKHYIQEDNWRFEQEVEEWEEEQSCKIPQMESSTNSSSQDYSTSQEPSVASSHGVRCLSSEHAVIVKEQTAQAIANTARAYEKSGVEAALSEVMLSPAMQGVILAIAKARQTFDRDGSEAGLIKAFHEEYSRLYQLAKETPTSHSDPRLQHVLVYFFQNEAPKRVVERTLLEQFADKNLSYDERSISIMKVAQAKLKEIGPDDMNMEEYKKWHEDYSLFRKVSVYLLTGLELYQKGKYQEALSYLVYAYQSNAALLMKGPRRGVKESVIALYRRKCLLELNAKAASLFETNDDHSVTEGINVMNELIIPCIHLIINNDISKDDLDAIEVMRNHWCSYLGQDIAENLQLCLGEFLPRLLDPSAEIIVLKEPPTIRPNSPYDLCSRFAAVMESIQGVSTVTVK
Outline: as §1

Measured: log2 ratio of Biotin-Ahx-Ub-VS probe labelling

Cc1c(NC(=O)CCl)c(=O)n(-c2ccccc2)n1C
inactive: USP16 -0.462 | USP19 -0.181 | USP24 -0.125 | USP25 -0.16 | USP28 -0.182
